Measured values reported in PubChem BioAssay (NCATS).
Several values for one entry are separate records, joined by “and”; a condition that tells them apart may be missing. Equal entries are not always repeated. Inconclusive results are not listed. Activity calls are given as the source filed them. Calls come from the whole dose curve; as a rule, active = well fitted cell-killing curve with a large enough effect; inconclusive = small, poorly fitted or top-dose-only effect; inactive = flat fitted curve, though single readings scatter.

experiment: Cellular viability qHTS for adrenocortical cancer (ACC) cell line SW-13 (AID 1963989); conditions: SW-13 ACC cells viability, CellTiter-Glo, 48 h; activity (max response): active compounds read low; note: nearly all actives have a fitted effect of over 65% in size;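 for activity (max response): cells grown in serum-free medium with ITS supplement; % is set by controls: 0 for no effect and ±100 for the full control effect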
Method in brief: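 SW-13 cells in ITS-supplemented serum-free DMEM were plated overnight, then exposed for 48 h at 37C to compound titrations (up to 46 uM final). Viability was read by CellTiter-Glo luminescence; four-parameter logistic fits gave IC50 and efficacy.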
Potency is the fitted concentration of half-maximal effect.

Row | SMILES | activity (max response) | Potency
1 | O=c1oc2c(O)c(O)cc3c(=O)oc4c(O)c(O)cc1c4c23 | 9.27% (inactive) and 2.22% (inactive) | –
2 | Cc1nnc(NS(=O)(=O)c2ccc(N)cc2)s1 | -2.08% (inactive) and -2.89% (inactive) | –
3 | NC1=N[C@H]2[C@H](CS[C@H]2CCCCC(=O)O)N1 | 13% (inactive) | –
4 | Nc1ccn([C@@H]2CS[C@H](CO)O2)c(=O)n1 | 7.41% (inactive) | –
5 | N#Cc1ccc(C(c2ccc(C#N)cc2)n2cncn2)cc1 | 2.79% (inactive) | –
6 | CC(C)Cn1cnc2c(N)nc3ccccc3c21 | 0.433% (inactive) and -11.1% (inactive) | –
7 | c1ccc([C@H]2CN3CCSC3=N2)cc1 | -16.6% (inactive) and 4.55% (inactive) | –
8 | Cn1ccc2cc3c(cc21)CCN3C(=O)Nc1cccnc1 | -12.5% (inactive) and 11.5% (inactive) | –
9 | C=CCn1c(=O)c2cnc(Nc3ccc(N4CCN(C)CC4)cc3)nc2n1-c1cccc(C(C)(C)O)n1 | – | 3.55 µM (active)
10 | CC(=O)OCC(CCn1cnc2cnc(N)nc21)COC(C)=O | 5.15% (inactive) and -10.4% (inactive) | –
11 | OC[C@H]1O[C@@H](OCCc2ccc(O)cc2)[C@H](O)[C@@H](O)[C@H]1O | -16.3% (inactive) | –
12 | CC(=O)c1cnc2ccc(-c3cc(Cl)c(O)c(Cl)c3)nc2c1NC1CCC(CN(C)C)CC1 (configuration not stated) | – | 0.0751 µM (active)
13 | CCc1c(O)cc(O)c(C(=O)c2ccc(OCCN3CCOCC3)c(OC)c2)c1CC(=O)N(CCOC)CCOC | -6.69% (inactive) | –
14 | Cn1cnc([N+](=O)[O-])c1Sc1ncnc2nc[nH]c12 | – | 5.01 µM (active) and 9.2 µM (active) and 7.94 µM (active)
15 | Cc1ccc(C(=O)Nc2ccc(S(=O)(=O)O)c3cc(S(=O)(=O)O)cc(S(=O)(=O)O)c23)cc1NC(=O)c1cccc(NC(=O)Nc2cccc(C(=O)Nc3cc(C(=O)Nc4ccc(S(=O)(=O)O)c5cc(S(=O)(=O)O)cc(S(=O)(=O)O)c45)ccc3C)c2)c1 | -19.9% (inactive) and 5.07% (inactive) | –
16 | C[C@@H](c1ncncc1F)[C@](O)(Cn1cncn1)c1ccc(F)cc1F | -12.4% (inactive) | –
17 | C=CC(=O)Nc1cc2c(Nc3ccc(F)c(Cl)c3)ncnc2cc1OCCCN1CCOCC1 | – | 3.55 µM (active)
18 | Oc1c(Cl)cc(Cl)c2cccnc12 | – | 3.55 µM (active)

Row | SMILES | activity (max response) | Potency
19 | Fc1cc(-c2cccc3ncc(-c4cnn(C5CCNCC5)c4)nc23)cc(F)c1CN1CCOCC1 | – | 25.1 µM (active)
20 | O=C1CSC(=O)N1C(CCc1ccncc1)COc1ccc(-c2cccc([N+](=O)[O-])c2)cc1 (configuration not stated) | – | 7.08 µM (active)
21 | C1COC(NC(C2CC2)C2CC2)=N1 | 14.7% (inactive) and 0.392% (inactive) | –
22 | COc1cc2c(cc1OC)CN(CCc1ccc(NC(=O)c3cc(OC)c(OC)cc3NC(=O)c3cnc4ccccc4c3)cc1)CC2 | -4.36% (inactive) | –
23 | CCCCOc1c(C(=O)c2c(F)cc(C)cc2F)cnc2n[nH]cc12 | -11.6% (inactive) | –
24 | CC(C)CC(=O)Nc1n[nH]c2c1CN(C(=O)C1CCN(C)CC1)C2(C)C | – | 3.98 µM (active)
25 | Cc1nc2n(c(=O)c1CCN1CCC(c3noc4cc(F)ccc34)CC1)CCCC2 | -10.2% (inactive) | –
26 | CCn1cc(C(=O)O)c(=O)c2cc(F)c(N3CCNCC3)cc21 | -6.7% (inactive) and -21.8% (inactive) | –
27 | CNC1CCCN(c2c(F)cc3c(=O)c(C(=O)O)cn(C4CC4)c3c2OC)C1 (configuration not stated) | 2.01% (inactive) and 5.57% (inactive) | –
28 | CC(=O)N(O)CCCCCNC(=O)CCC(=O)N(O)CCCCCNC(=O)CCC(=O)N(O)CCCCCN | – | 28.2 µM (active)
29 | CO[C@@H]1COCC[C@@H]1N[C@@H]1CC[C@@](C(=O)N2CCc3ncc(C(F)(F)F)cc3C2)(C(C)C)C1 | -5.19% (inactive) | –
30 | Nc1cc(C(Cl)=C(Cl)Cl)c(S(N)(=O)=O)cc1S(N)(=O)=O | -17% (inactive) and 6.7% (inactive) | –
31 | CCOC(=O)C1=C(N)Oc2ccc(Br)cc2C1C(C#N)C(=O)OCC (configuration not stated) | -2.87% (inactive) | –
32 | Cc1cnc(Nc2ccc(N3CCN(C)CC3)cc2)nc1Nc1cccc(S(=O)(=O)NC(C)(C)C)c1 | – | 12.6 µM (active)
33 | N=c1nc(N2CCCCC2)cc(N)n1O | 5.33% (inactive) | –
34 | CCOC(=O)c1ncn2c1CN(C)C(=O)c1cc(F)ccc1-2 | 10.7% (inactive) and 8.93% (inactive) | –
35 | CCCn1c(=O)c2[nH]c(-c3cnn(Cc4cccc(C(F)(F)F)c4)c3)nc2n(CC)c1=O | 6% (inactive) | –

experiment: Cellular viability qHTS for adrenocortical cancer (ACC) cell line NCI-H295R (AID 1963990); conditions: CellTiter-Glo ATP luminescence, 48 h; series mostly up to 46.1 µM; note: nearly all actives have a fitted effect of over 60% in size
Method in brief: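 Luminescent ATP read-out (CellTiter-Glo, 20 min RT) after 48 h drug exposure of NCI-H295R cells; a titration up to 46 uM final. Data normalized to doxorubicin (100% inhibition) and DMSO (0%); 4-parameter fit gives IC50, max response.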

Row | SMILES | Potency
36 | Cc1nnc(NS(=O)(=O)c2ccc(N)cc2)s1 | inactive
37 | NC1=N[C@H]2[C@H](CS[C@H]2CCCCC(=O)O)N1 | inactive
38 | Nc1ccn([C@@H]2CS[C@H](CO)O2)c(=O)n1 | inactive
39 | N#Cc1ccc(C(c2ccc(C#N)cc2)n2cncn2)cc1 | inactive
40 | CC(C)Cn1cnc2c(N)nc3ccccc3c21 | inactive
41 | c1ccc([C@H]2CN3CCSC3=N2)cc1 | inactive
42 | Cn1ccc2cc3c(cc21)CCN3C(=O)Nc1cccnc1 | inactive
43 | C=CCn1c(=O)c2cnc(Nc3ccc(N4CCN(C)CC4)cc3)nc2n1-c1cccc(C(C)(C)O)n1 | 1 µM (active)
44 | CC(=O)OCC(CCn1cnc2cnc(N)nc21)COC(C)=O | inactive
45 | CC(=O)c1cnc2ccc(-c3cc(Cl)c(O)c(Cl)c3)nc2c1NC1CCC(CN(C)C)CC1 (configuration not stated) | 0.212 µM (active)
46 | Cc1ccc(C(=O)Nc2ccc(S(=O)(=O)O)c3cc(S(=O)(=O)O)cc(S(=O)(=O)O)c23)cc1NC(=O)c1cccc(NC(=O)Nc2cccc(C(=O)Nc3cc(C(=O)Nc4ccc(S(=O)(=O)O)c5cc(S(=O)(=O)O)cc(S(=O)(=O)O)c45)ccc3C)c2)c1 | inactive
47 | C[C@@H](c1ncncc1F)[C@](O)(Cn1cncn1)c1ccc(F)cc1F | inactive
48 | C=CC(=O)Nc1cc2c(Nc3ccc(F)c(Cl)c3)ncnc2cc1OCCCN1CCOCC1 | 1.46 µM (active) and 6.31 µM (active)
49 | Oc1c(Cl)cc(Cl)c2cccnc12 | 7.94 µM (active)
50 | CC[N+](CC)(CC)CCOc1cccc(OCC[N+](CC)(CC)CC)c1OCC[N+](CC)(CC)CC | inactive
51 | C#CCN[C@@H]1CCc2ccccc21 | inactive

Row | SMILES | Potency
52 | Fc1cc(-c2cccc3ncc(-c4cnn(C5CCNCC5)c4)nc23)cc(F)c1CN1CCOCC1 | 6.31 µM (active)
53 | NC(=O)c1cccc2cn(-c3ccc([C@@H]4CCCNC4)cc3)nc12 | inactive
54 | C1COC(NC(C2CC2)C2CC2)=N1 | inactive
55 | COc1cc2c(cc1OC)CN(CCc1ccc(NC(=O)c3cc(OC)c(OC)cc3NC(=O)c3cnc4ccccc4c3)cc1)CC2 | inactive
56 | Cc1nc2n(c(=O)c1CCN1CCC(c3noc4cc(F)ccc34)CC1)CCCC2 | inactive
57 | CCn1cc(C(=O)O)c(=O)c2cc(F)c(N3CCNCC3)cc21 | inactive
58 | CNC1CCCN(c2c(F)cc3c(=O)c(C(=O)O)cn(C4CC4)c3c2OC)C1 (configuration not stated) | inactive
59 | Clc1ccc(C2(c3ccc(-c4cn[nH]c4)cc3)CCNCC2)cc1 | 15.8 µM (active)
60 | CC(=O)N(O)CCCCCNC(=O)CCC(=O)N(O)CCCCCNC(=O)CCC(=O)N(O)CCCCCN | inactive
61 | CO[C@@H]1COCC[C@@H]1N[C@@H]1CC[C@@](C(=O)N2CCc3ncc(C(F)(F)F)cc3C2)(C(C)C)C1 | inactive
62 | Nc1cc(C(Cl)=C(Cl)Cl)c(S(N)(=O)=O)cc1S(N)(=O)=O | inactive
63 | CCOC(=O)C1=C(N)Oc2ccc(Br)cc2C1C(C#N)C(=O)OCC (configuration not stated) | inactive
64 | Cc1cnc(Nc2ccc(N3CCN(C)CC3)cc2)nc1Nc1cccc(S(=O)(=O)NC(C)(C)C)c1 | 10 µM (active)
65 | N=c1nc(N2CCCCC2)cc(N)n1O | inactive
66 | CCOC(=O)c1ncn2c1CN(C)C(=O)c1cc(F)ccc1-2 | inactive
67 | CCCn1c(=O)c2[nH]c(-c3cnn(Cc4cccc(C(F)(F)F)c4)c3)nc2n(CC)c1=O | inactive
